Source: PubChem
USP17 inh: blocks human USP17 ubiquitin-rhodamine cleavage; purified USP17, Ub-rhodamine cleavage fluorescence, 3 h; A8MUK1; 47,000 tested, 6.5% active; inhibition, % at 50 µM; AID 1645855
USP28 inh: human USP28 deubiquitinase inhibition. Q96RU2. purified USP28, Ub-rhodamine cleavage fluorescence, 30 min. inhibition, % at 25 µM. 47,000 tested, 3% active. AID 1645857
USP30 block: inhibitors of human USP30 deubiquitinase | Q70CQ3 | purified USP30, Ub-rhodamine cleavage fluorescence | inhibition, % at 25 µM | 47,000 tested, 5.3% active
USP8 inh: blocks human USP8 ubiquitin-rhodamine cleavage; 47,000 tested, 4.2% active; AID 1645853; purified USP8, Ub-rhodamine cleavage fluorescence, 30 min; P40818; inhibition, % at 20 µM
* = called active by the depositor. A selection: hits, their analogues and other compounds. The true share with any hit is near 13%. Rule as the data show it: active = inhibition above about 30%; inactive = the rest.

O=[N+]([O-])c1ccc(Oc2ccc3nnc(-c4ccccc4Cl)n3n2)cc1 was read as USP17 inh -18, USP28 inh -4, USP30 block -5 and USP8 inh -154.
`Cc1ccn2c(=O)cc(COc3cccc(NC(=O)Nc4ccccc4)c3)nc2c1` gave USP17 inh -18, USP28 inh -9, USP30 block -67 and USP8 inh -39.
Cc1cccc(Nc2nccnc2C2CCCN2C(=O)c2ccncn2)n1 (stereo unspecified) was read as USP17 inh -1, USP28 inh 0, USP30 block -6 and USP8 inh 4.
CC(=O)c1cccc(NC(=O)c2sc3nc(-c4cccc([N+](=O)[O-])c4)cn3c2C)c1 was read as USP17 inh 21, USP28 inh 14, USP30 block 19 and USP8 inh 58*.
`COCc1ccc(C(=O)N2CCOC(c3cncc(-c4cccc(F)c4)n3)C2)cc1` (stereo unspecified) gave USP17 inh -7, USP28 inh -1, USP30 block -1 and USP8 inh -5.
`CCC(=O)N1c2ccc(S(=O)(=O)N3CCOCC3)cc2CC1C` (stereo unspecified) gave USP17 inh -4, USP28 inh 1, USP30 block -5 and USP8 inh -18.
Screening Cn1c2ccccc2c(=O)c2c(=O)n(Cc3ccccc3)c(C3CCCCC3)nc21 returned USP17 inh 15, USP28 inh 9, USP30 block 42* and USP8 inh 0.
`CN(C)c1ccc(C(=O)Nc2ccc(S(=O)(=O)N3CCCC3)cc2)cc1` gave USP17 inh -8, USP28 inh 42*, USP30 block -28 and USP8 inh -1.
For Cc1ccc(C)c(N(C)C(=O)c2nn(C)c3c2CSc2ccccc2-3)c1 the results were USP28 inh 27, USP30 block 39* and USP8 inh 13.
`Cn1cccc1C(=O)Nc1cnn(-c2ncc(N3CCCC3)cn2)c1` gave USP17 inh 31*, USP28 inh -17, USP30 block -109 and USP8 inh -7.
Screening Cc1c(C(=O)Nc2cccc(C(F)(F)F)c2)cnn1-c1ccccn1 returned USP17 inh 55*, USP28 inh 14, USP30 block 24 and USP8 inh 3.
COc1ccc(CCNC(=O)c2cnc3c(-c4cccc(C)c4)c(C)nn3c2C)cc1OC was read as USP17 inh 0, USP28 inh 39*, USP30 block -17 and USP8 inh 3.
`Cc1ccccc1-c1nc(NC(=O)COc2ccc(F)cc2)no1` gave USP17 inh 4, USP28 inh 6, USP30 block 36* and USP8 inh 2.
Screening CCC(C)NC(=O)Cn1c(=O)[nH]c2c(-c3ccccc3)c[nH]c2c1=O (stereo unspecified) returned USP17 inh 38* and USP8 inh -3.
`Cc1ccccc1CCNC(=O)c1cc(C2CC2)nc2c1cnn2C(C)C` gave USP17 inh -51, USP28 inh 19, USP30 block -10 and USP8 inh -4.
For Cc1c([N+](=O)[O-])ccc2[nH]ncc12 the results were USP17 inh -35, USP28 inh -20, USP30 block -76 and USP8 inh -124.
For COc1ccc(-c2cc(-c3ccccc3)nc(SCC(N)=O)c2C#N)cc1OC the results were USP17 inh 75*, USP28 inh -10, USP30 block -7 and USP8 inh 28.
Screening O=C(Cn1c(=O)n(CCCC(=O)NC2CCN(Cc3ccccc3)CC2)c(=O)c2ccccc21)Nc1cccc(Cl)c1 returned USP17 inh 27, USP28 inh -11, USP30 block -36 and USP8 inh -6.
Screening COc1ccc(CNC(=O)c2cccc(S(=O)(=O)Nc3ccc(F)cc3)c2)cc1 returned USP17 inh 4, USP28 inh 14, USP30 block 5 and USP8 inh 18.
`COc1ccc(-c2cc(C(=O)Nc3ncc(C)s3)c3ccccc3n2)cc1` gave USP17 inh 8, USP28 inh -2, USP30 block -1 and USP8 inh 7.
For Cc1c(Cc2ccccc2)sc(NC(=O)c2ccc(Cl)cc2)c1C(N)=O the results were USP17 inh 33*, USP28 inh -11, USP30 block -33 and USP8 inh -13.
For O=C(C1CCC1)N1CCC(c2nc3c(nnn3Cc3c(Cl)cccc3Cl)c(=O)[nH]2)CC1 the results were USP17 inh 10, USP28 inh 19, USP30 block 36* and USP8 inh 17.
COc1ccc(CN(CC(=O)NC2CCCCC2)C(=O)CCC(=O)Nc2ccccn2)cc1 was read as USP17 inh 4, USP28 inh 0, USP30 block 48* and USP8 inh 0.
Cc1ccc2nc(-c3ccccc3O)c(Nc3ccc(Cl)cc3)n2c1 was read as USP17 inh 24, USP28 inh -4, USP30 block -5 and USP8 inh 76*.
`COc1ccc(S(=O)(=O)n2c(SCC(=O)Nc3ccccc3F)nc3ccc(OC)cc32)cc1` gave USP17 inh -5, USP28 inh 4, USP30 block -10 and USP8 inh -1.
Screening N#Cc1cccc(NC(=O)N2CCc3nc4ccccc4n3CC2)c1 returned USP17 inh 1, USP28 inh 14, USP30 block 33* and USP8 inh 3.
For O=C(NCC1CCCO1)c1cccc(-c2cnc(NC3CCCCC3)nc2)c1 (stereo unspecified) the results were USP17 inh 3, USP28 inh -3, USP30 block -1 and USP8 inh -11.
Cc1c(N2C(=S)N=C(Nc3ccc(Br)cc3)C23CCCCC3)c(=O)n(-c2ccccc2)n1C was read as USP17 inh 3, USP28 inh 11, USP30 block 11 and USP8 inh 3.
`O=C(CCn1c(=O)c2ccccc2n(Cc2ccccc2F)c1=O)NCc1ccco1` gave USP17 inh -3, USP28 inh -13, USP30 block -26 and USP8 inh 8.
Screening Cc1cccc(-n2ncc(C(=O)N3CCc4ccccc43)c2-n2cccc2)c1 returned USP17 inh 15, USP28 inh 19, USP30 block 42* and USP8 inh 10.
Screening CCCc1noc(-c2ccc(-n3ncc(C(=O)N4CCCCC4)c3C)nc2)n1 returned USP17 inh 20, USP28 inh 29, USP30 block 38* and USP8 inh 5.
`CC1=C(c2ccc(C)c(C)c2)S(=O)(=O)NC1=NCC(=O)NCCCc1ccccc1` gave USP17 inh 51*, USP28 inh 4, USP30 block 30 and USP8 inh -200.
Screening Cc1ccccc1Nc1c(-c2ccccc2O)nc2c(C)cccn12 returned USP17 inh 0, USP28 inh -8, USP30 block -7 and USP8 inh 1.
COc1cc(=O)n2c(c1C(=O)NCc1ccc(F)cc1Cl)CCCC2 was read as USP17 inh -11, USP28 inh 30, USP30 block -19 and USP8 inh -41.
Cc1ccc(CN2C(=O)C(CC(=O)Nc3ccccc3)n3c2nc2ccccc23)cc1 (stereo unspecified) was read as USP17 inh 6, USP28 inh 11, USP30 block 1 and USP8 inh 17.
